Shown are actives, neighbours in structure and some others; about 19% of the full set was active somewhere.
VP16 counter: inhibits Gal4-VP16 luciferase reporter, ROR gamma counter-screen | Drosophila S2 Gal4-VP16 UAS-luciferase, luminescence, 20 h | Potency, µM (series often up to 53.6 µM), inactives show at the top dose activity, negative = inhibition, most hits filed as inhibitors | 310,000 tested, 3.5% active;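 further: Gal4-VP16 expression switched on by copper sulfate through the metallothionein promoter; nearly all actives have a fitted effect of over 50% in size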
RORgamma inh: ROR gamma (mouse) transcription inhibition; Drosophila S2 Gal4-RORgamma UAS-luciferase reporter, 20 h; P51450; 310,000 tested, 5.4% active; Potency, µM (titrated, usually from 53.6 µM), for the others: at the highest dose activity change, negative = inhibition, usual class: inhibitors; further: nearly all actives have a fitted effect of over 60% in size
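Drosophila S2 cells stably expressing Gal4-DBD/mouse RORγ fusion under metallothionein promoter plus UAS-luciferase; compound 1 h, then 700 uM CuSO4 induction for 20 h at ambient temperature; inhibition read as reduced luminescence.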
TDP1 block: blocks human tyrosyl-DNA phosphodiesterase 1. Q9NUW8. recombinant TDP1, AlphaScreen DNA substrate cleavage. Potency, µM (titrated, usually from 130 µM), for the others: at the top dose activity change, negative = inhibition, most hits filed as inhibitors. 350,000 tested, 0.28% active. AID 485290; further: nearly all actives have a fitted effect of over 40% in size
Target sequence (Q9NUW8 whole entry, looked up): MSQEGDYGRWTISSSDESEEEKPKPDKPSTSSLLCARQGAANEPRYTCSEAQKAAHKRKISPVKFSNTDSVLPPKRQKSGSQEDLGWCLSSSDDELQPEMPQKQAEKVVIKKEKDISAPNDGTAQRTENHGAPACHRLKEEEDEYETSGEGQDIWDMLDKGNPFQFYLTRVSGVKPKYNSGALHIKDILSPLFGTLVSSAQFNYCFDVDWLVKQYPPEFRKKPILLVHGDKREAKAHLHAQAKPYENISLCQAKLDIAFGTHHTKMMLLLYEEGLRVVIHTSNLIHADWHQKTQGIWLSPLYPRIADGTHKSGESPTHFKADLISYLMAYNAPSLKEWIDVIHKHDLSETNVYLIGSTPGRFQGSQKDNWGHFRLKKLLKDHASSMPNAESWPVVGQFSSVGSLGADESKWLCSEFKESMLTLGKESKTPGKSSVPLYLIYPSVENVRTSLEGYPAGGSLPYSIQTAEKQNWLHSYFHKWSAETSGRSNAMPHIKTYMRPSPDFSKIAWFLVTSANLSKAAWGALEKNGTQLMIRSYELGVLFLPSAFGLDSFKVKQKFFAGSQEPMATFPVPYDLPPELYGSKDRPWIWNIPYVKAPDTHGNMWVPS
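AlphaScreen read-out: signal falls as enzyme removes the 3' tyrosine-FITC from a 5'-biotinylated DNA oligo (15 nM, 5 min, RT). Enzyme was E. coli-made recombinant Tdp1 at 1 nM, exposed to compound for 15 min beforehand; beads 10 ug/ml, 10 min.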
TDP1 cell noCPT: qHTS for Inhibitors of human tyrosyl-DNA phosphodiesterase 1 (TDP1): qHTS in cells in absence of CPT. 420,000 tested, 15% active. Potency, µM (series often up to 46.2 µM), for the others: at the top dose activity change, negative = growth inhibition, actives largely listed as inhibitors. DT40 Tdp1-/- hTDP1 cells, no CPT, ATP luminescence, 48 h; further: nearly all actives have a fitted effect of over 55% in size
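Cells were dispensed at 400 per well, compounds added by pin tool, plates incubated ≥48 hr at 37 °C, then CellTiter-Glo added for 30 min at room temperature before luminescence reading. Line: DT40 Tdp1-/- complemented with hTDP1; camptothecin omitted.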
DT40 TDP1 CPT: growth inhibition of DT40 Tdp1-/-;hTDP1 cells with camptothecin (screen for TDP1 inhibitors). Potency, µM (doses to about 46.2 µM), without a hit: at the highest dose activity change, negative = growth inhibition, usual class: inhibitors. 420,000 tested, 12% active. chicken DT40 Tdp1-/-;hTDP1 cells + 20 nM CPT, ATP luminescence, 48 h; further: nearly all actives have a fitted effect of over 55% in size
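Chicken DT40 Tdp1-/- cells complemented with human TDP1, 400 cells/well, exposed to compounds plus 20 nM camptothecin for at least 48 h at 37 C; viability read as ATP content by CellTiter-Glo luminescence.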
Active calls of the source: *; ? = inconclusive; · = not tested or not shown; [ ] = remark or other dose. The call rests on the fitted dose curve; in most records, active means well fitted curve in the direction sought with a large enough effect; inconclusive means small, poorly fitted or top-dose-only effect, or another doubt; inactive means no such curve, though single readings can be large; an effect the other way counts as inactive or inconclusive. On the % scale 0 is the no-effect control and ±100 the full control effect; potency means the concentration at half of the fitted maximal effect.

SMILES | VP16 counter | RORgamma inh | TDP1 block | TDP1 cell noCPT | DT40 TDP1 CPT
COCCCNC(=O)c1ccc2c(c1)N(Cc1ccccc1F)C(=O)c1ccccc1S2=O (configuration not stated) | · | · | 1% | -14% | -6%
Cc1nc(N2CCN(C(=O)c3ccco3)CC2)c2c3c(sc2n1)CCC3 | 1% | -20%[10 µM] | 8% | 12µM* | 16µM*
CCCOc1nc2ccccc2cc1/C=C/C(=O)O | 0% | 2% | -5% | -29% | -23%
N#CC(C#N)=NNc1ccc2cn[nH]c2c1 | · | · | · | 4.6µM* | 4.1µM*
COc1ccccc1N(/N=C1\Sc2ccccc2C1=O)C(C)=O | ? | 8.9µM* | · | -100% | -97%
COc1cccc(NC(=O)C2(C)CCN2CCc2ccccc2)c1 (configuration not stated) | · | · | · | ? | 23µM*
COc1ccc(CCN2CC(C(=O)NCCc3ccc(C)cc3)CC2=O)cc1OC (configuration not stated) | -5% | 2% | -10% | 3% | -7%
O=c1[nH]nc(SCCS(=O)(=O)c2ccc(F)cc2)n1-c1ccc2c(c1)OCCO2 | 7% | 38% | 4% | 16µM* | ?
CCc1ccc(C(=O)CN(C#N)c2nc(C)cc(C)n2)cc1 | -25% | 11µM* | 8% | ? | ?
COc1ccc(NC(=O)Cn2nnc(C(=O)NCc3cccc(OC)c3)c2N)cc1 | -3% | -18% | 8% | -2% | -15%
O=S(=O)(Nc1ccc2c(c1)OCCO2)c1cccc(F)c1 | 11% | 67% | · | -10% | -11%
Cc1ccc(C)c(NS(=O)(=O)c2ccc(OCC(=O)NCc3ccco3)cc2)c1 | 15% | 7% | 8% | 23µM* | ?
COc1cccc(N/C=C(\C#N)c2ccc(OCCCF)cc2)c1 | 7% | 20% | 7% | ? | 18µM*
CCOc1ccc2nc(NC(=O)c3ccc(OCC4CCCO4)cc3)sc2c1 (configuration not stated) | ? | ? | 1% | 5.8µM* | 4.1µM*
O=C(Nc1ccc2nc(-c3ccco3)c(-c3ccco3)nc2c1)N1CCCCCC1 | -5%[0.365 µM] | -39% | · | 15µM* | 12µM*
CC(=O)c1cccc(NC(=O)C2=CC(c3ccco3)=NS(=O)(=O)N2C)c1 | -3% | 28% | 2% | ? | ?
Cc1ccnc(Nc2nc(-c3ccc(O)c(O)c3)cs2)c1 | 5.6µM* | 11µM* | 13% | 3.3µM* | 2.1µM*
CC(C)c1ccc(NS(=O)(=O)c2ccc3nc(-c4ccccc4)[nH]c3c2)cc1 | · | · | 0% | ? | 15µM*
Cc1ccc(Sc2ncccc2C(N)=O)cc1 | · | · | · | -28% | -7%
COc1ccccc1-c1nc(S(=O)(=O)c2ccc(Cl)cc2)c(N2CCCCCC2)o1 | · | · | · | 16µM* | 16µM*
CCCCC1(C)OC(=O)C(=Cc2ccc(N(CC)CC)cc2)C(=O)O1 (configuration not stated) | 0% | 0% | -4% | 2% | 9%
Cc1c(C(c2cccc(Br)c2)c2c(C)n(C)n(-c3ccccc3)c2=O)c(=O)n(-c2ccccc2)n1C | -9% | -6% | 2% | -11% | -13%
COc1ccccc1N1CCN(c2cc(=O)n(-c3ccc(Br)cc3)c(=O)[nH]2)CC1 | -1% | -5% | 2% | -11% | 1%
COc1ccc(NC(=O)CCCC(=O)OCC(=O)c2cccc(OC)c2)cc1 | ? | ? | 2% | -9% | 4%
Cc1nc(C)c(C(=O)N(c2ccccc2F)C(C(=O)NCC2CCCO2)c2ccccc2)s1 (configuration not stated) | 9% | -6% | 5% | ? | 26µM*
SMILES | VP16 counter | RORgamma inh | TDP1 block | TDP1 cell noCPT | DT40 TDP1 CPT
CCOc1ccccc1NC(=O)CC(c1ccc(F)cc1)N1Cc2ccccc2C1=O (configuration not stated) | · | · | 0% | 16µM* | 16µM*
O=C(NCc1ccco1)c1cc(S(=O)(=O)N2CCCC2)ccc1Cl | 1% | -1% | 3%[56.1 µM] | 27% | -25%
CC(=O)CCS(=O)(=O)c1ccc(Oc2ccc(S(=O)(=O)CCC(C)=O)cc2)cc1 | ? | 8.9µM* | -2%[56.1 µM] | 8.2µM* | 3.7µM*
CC(C)Sc1nc2sc3c(c2c2nnc(SCC(=O)NCc4ccco4)n12)CCCC3 | -6% | 40% | 5% | 18µM* | ?
Cc1c(Br)c([N+](=O)[O-])nn1CCCC(=O)Nc1sc2c(c1C#N)CCC2 | 2% | ? | 2% | 16µM* | 15µM*
CCN(CC)CCNC(=O)c1ccc(CS(=O)(=O)c2ccccc2C)o1 | -12% | 0% | · | 19% | -4%
CN(C)CCOc1ccc(-c2c(-c3ccccc3)sc3ccccc23)cc1 | · | · | 13% | 6.5µM* | 10µM*
CCCCC(=NCCc1c(C)[nH]c2ccccc12)C1=C(O)CC(c2ccccc2)CC1=O (configuration not stated) | -5% | ? | 5% | 5.2µM* | 5.8µM*
CCC1(c2ccccc2)NC(=O)N(Cc2ccc(C(=O)OC)cc2)C1=O (configuration not stated) | 2% | 15% | 3% | -24% | -3%
O=C(Oc1ccc(Cl)c2cccnc12)c1cccc([N+](=O)[O-])c1 | 1.6µM* | 1.1µM* | 8% | 0.92µM* | 1.3µM*
CCOc1cc(/C=C2\SC(=O)N=C2N)ccc1O | -28% | -5% | 4% | ? | ?
Cc1ccc(NC(=O)Cn2cc(C(=O)C3CC3)c3ccccc32)cc1 | 2% | -13% | 1% | 1% | -8%
COc1ccc(OCCC(=O)NCc2ccccc2)cc1 | -2% | 35% | 2% | -2% | 1%
Cn1c2c(c(=O)n(C)c1=O)C(C(F)(F)F)(C(F)(F)F)N=C(c1ccc(Cl)cc1)N2 | 3.2µM* | 6.3µM* | 2% | 1.3µM* | 0.92µM*
CN(C)CCCN(C(=O)c1ccc(S(=O)(=O)N2CCOCC2)cc1)c1nc2cc3c(cc2s1)OCO3 | -2% | 19% | 5% | 0% | 4%
Cc1ccc(Cn2c(C(=O)Nc3cccc(Cl)c3)cc3sccc32)cc1 | · | · | 4% | ? | 18µM*
Cc1cccn2c(=O)c3cc(C(=O)NCCN4CCOCC4)c(=N)n(Cc4ccc(F)cc4)c3nc12 | -20% | ? | 1% | 7.3µM* | 7.3µM*
CCOC(=O)C1(Cc2cccc(Cl)c2)CCCN(C(=O)c2cc(C)on2)C1 (configuration not stated) | 30% | 19% | 3% | 21µM* | 18µM*
CC(=O)c1c(C)[nH]c(C(=O)Nc2nccs2)c1C | -8% | ? | 4% | 13µM* | 12µM*
Cc1ccc(C)c(N2CCN(C(=O)Cn3cnc4onc(-c5ccc(F)cc5)c4c3=O)CC2)c1 | · | · | -1% | ? | 23µM*
COC(=O)c1ccc(-c2ccc(/C=N/N3C(=O)C4C5C=CC(CC5)C4C3=O)o2)cc1 (configuration not stated) | -26% | -7% | 5% | -28% | 0%

Source: PubChem (National Center for Advancing Translational Sciences (NCATS))
